Most compounds without a hit are left out; they make up all but 3.5% or so of the library.
FBW7 act: FBW7 E3 ligase activators, primary screen, biochemical, AlphaScreen, human; F-box/WD repeat-containing protein 7 (Homo sapiens), Q969H0; AlphaScreen FBW7–phospho-cyclin E peptide binding, activator screen; normalized activity (activation), % at 26.1 µM; actives 0.13% (n = 650,000); AID 1259310, 2017; in the data active means normalized activity above about 1.9%;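 further: purified mutant Fbw7 with reduced substrate affinity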
TEAD-YAP block: TEAD-YAP interaction inhibition, primary screen, TEAD-YAP interaction inhibitor project, luminescence, HEK-TIYL cells | TEAD-Gal4/YAP UAS-luciferase luminescence | inhibition, % at 9.12 µM | actives 1.4% (n = 640,000) | AID 1259422, 2018; in the data active means inhibition above about 32%;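 further: 0% = median of test compound wells and 100% = reference inhibitor wells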
MITF inh: MITF inhibitors, primary screen, biochemical, AlphaScreen, human; AlphaScreen MITF homodimerization, bead proximity signal; inhibition, % at 2.6 µM; actives 0.91% (n = 650,000); AID 1259374, 2018; in the data active means inhibition above about 50%;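 further: 0% = vehicle wells with protein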
Target sequence (O75030 whole entry, looked up): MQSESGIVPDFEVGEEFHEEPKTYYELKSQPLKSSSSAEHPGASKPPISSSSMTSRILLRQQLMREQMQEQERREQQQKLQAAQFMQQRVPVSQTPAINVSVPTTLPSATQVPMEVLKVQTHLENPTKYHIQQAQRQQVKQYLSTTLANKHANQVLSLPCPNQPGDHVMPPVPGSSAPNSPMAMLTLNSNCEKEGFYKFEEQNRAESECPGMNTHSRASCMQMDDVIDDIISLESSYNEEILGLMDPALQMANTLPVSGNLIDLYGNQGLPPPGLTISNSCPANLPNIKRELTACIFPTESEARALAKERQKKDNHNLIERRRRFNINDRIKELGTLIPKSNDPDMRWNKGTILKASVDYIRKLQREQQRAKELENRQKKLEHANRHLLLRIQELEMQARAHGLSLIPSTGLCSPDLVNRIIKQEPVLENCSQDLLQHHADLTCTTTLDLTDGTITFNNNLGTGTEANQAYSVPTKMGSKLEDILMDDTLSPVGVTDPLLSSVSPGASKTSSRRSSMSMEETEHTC
GPR151 activ: activators of human GPR151, primary screen, cell-based, PathHunter beta-arrestin, luminescence; G-protein coupled receptor 151 (Homo sapiens), Q8TDV0; PathHunter beta-arrestin GPR151 cells; activation, % at 11.2 µM; actives 1% (n = 650,000); AID 1508602, 2020; in the data active means activation above about 4.9%;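 further: 0% = median of compound wells and 100% = cells with positive control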
GPR151 confirm: GPR151 activators, triplicate retest, confirmation, cell-based, PathHunter beta-arrestin, luminescence; shares compounds with GPR151 activ; GPR151 PathHunter beta-arrestin cells, 90 min; % of EA-reagent control over plate median; activation, % at 11.2 µM; 6,700 tested, under 10 active; AID 1508609, 2020;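 active means mean percent activation across replicates above the confirmation screen cutoff of 4.91%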
GPR119 counter: GPR119 activators in beta-arrestin cells, counter-screen for GPR151 activator project, cell-based, PathHunter beta-arrestin, luminescence, triplicate | shares compounds with GPR151 activ | 90 min; 0 = compound-well median, 100 = enzyme-acceptor control | activation, % at 11.2 µM | actives 0.3% (n = 6,700);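 active means mean percent activation in the counterscreen above 29.09%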;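 further: counterscreen on off-target GPR119 to flag nonselective hits from the GPR151 activator screen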
* hit, by the source's call; ! = repeats disagree.

CC(=O)Nc1nnc(COc2ccc(Br)cc2)s1 was read as FBW7 act -0.2, TEAD-YAP block -18.4, MITF inh 12.2, GPR151 activ 7.9*, GPR151 confirm -0.2 and GPR119 counter -5.7.
O=C1c2cccc3cccc(c23)C(=O)N1CCS(=O)(=O)OCC(F)(F)F was read as FBW7 act 0.1, TEAD-YAP block 1.8, MITF inh 12.1 and GPR151 activ 0.3.
Screening CC(C)N(Cc1ccccc1)C(=O)c1ccccc1 returned FBW7 act -0.1, TEAD-YAP block -2.1, MITF inh 2.8 and GPR151 activ 0.3.
`O=C(O)c1cccc(-n2cc(-c3cc(F)cc(F)c3)cn2)c1` gave FBW7 act 0.1, TEAD-YAP block -48.5, MITF inh 10.5, GPR151 activ 7.2*, GPR151 confirm 0.0 and GPR119 counter -2.3.
For O=C(c1cccc(Br)c1)N1CCN(c2ccc([N+](=O)[O-])c(NCc3ccccc3)c2)CC1 the results were FBW7 act -0.3, TEAD-YAP block -3.4, MITF inh -2.9 and GPR151 activ 0.6.
For CCN(CC)Cc1cccc2cccnc12 the results were FBW7 act 0.2, TEAD-YAP block 2.8, MITF inh 15.2 and GPR151 activ 0.0.
`CCOC(=O)C1=C(C)Nc2nnnn2C1c1cccc(O)c1` (stereo not given) gave FBW7 act -0.2, TEAD-YAP block 1.1, MITF inh -0.5, GPR151 activ 12.9*, GPR151 confirm -0.8 and GPR119 counter 1.9.
`FC(F)(F)c1cccc(NC(=S)N2CCSC2c2ccc(Br)cc2)c1` (stereo not given) gave FBW7 act -0.2, TEAD-YAP block -5.0, MITF inh -11.8, GPR151 activ 6.4*, GPR151 confirm 0.6 and GPR119 counter -2.1.
`Cc1ccc([N+](=O)[O-])cc1S(=O)(=O)Nc1cccc(-c2cn3cccnc3n2)c1` gave FBW7 act -0.1, TEAD-YAP block -6.0, MITF inh 2.9, GPR151 activ 6.1*, GPR151 confirm 0.0 and GPR119 counter 11.7.
For CCOc1ccc(NC(=O)c2sc3ncn(CC(=O)N4CC(C)CC(C)C4)c(=O)c3c2C)cc1 (stereo not given) the results were FBW7 act -0.1, TEAD-YAP block 19.9, MITF inh 2.0, GPR151 activ 6.3*, GPR151 confirm -0.5 and GPR119 counter -0.4.
Screening Cc1c(C(=O)Nc2ccc3c(c2)OCO3)sc2ncn(CC(=O)N3CC(C)CC(C)C3)c(=O)c12 (stereo not given) returned FBW7 act 0.2, TEAD-YAP block 5.8, MITF inh 12.8, GPR151 activ 5.0*, GPR151 confirm 0.5 and GPR119 counter 0.6.
For Cc1ccc(OCCN(C)Cc2ccc(OCC(O)CN(C)C)cc2)cc1 (stereo not given) the results were FBW7 act 0.0, TEAD-YAP block 13.2, MITF inh 8.6, GPR151 activ 9.9*, GPR151 confirm 0.2 and GPR119 counter 6.8.
For COC(=O)c1scc(C)c1NC(=O)c1sc2ncn(C)c(=O)c2c1C the results were FBW7 act 0.2, TEAD-YAP block -1.7, MITF inh -5.8 and GPR151 activ -1.4.
For Cc1ccc(-n2ncc3c(Nc4ccc(C(=O)O)cc4)ncnc32)cc1 the results were FBW7 act 0.7, TEAD-YAP block -9.4, MITF inh 5.8 and GPR151 activ 0.0.
`COc1cccc(NC(=O)c2ccc(F)c(S(=O)(=O)N3CC(C)CC(C)C3)c2)c1` (stereo not given) gave FBW7 act 0.6, TEAD-YAP block -0.3, MITF inh 10.7 and GPR151 activ 0.3.
`Cc1ccc(CC(=O)N(CCCn2ccnc2)c2nc3ccccc3s2)c(C)c1` gave FBW7 act -0.2, TEAD-YAP block 5.6, MITF inh -2.8, GPR151 activ 6.9*, GPR151 confirm -1.7 and GPR119 counter -14.4.
`COc1cccc(C=O)c1OCc1ccc(F)cc1` gave FBW7 act 0.0, TEAD-YAP block 0.0, MITF inh -11.9, GPR151 activ 5.2*, GPR151 confirm 0.5 and GPR119 counter -5.3.
c1ccc2c(OCCN3CCCCC3)cccc2c1 was read as FBW7 act -0.1, TEAD-YAP block -1.0, MITF inh -1.3 and GPR151 activ 0.1.
CCOC(=O)c1sc2ncn(/N=C/N(C)C)c(=O)c2c1C was read as FBW7 act 0.0, TEAD-YAP block 9.1, MITF inh 5.2, GPR151 activ 7.1*, GPR151 confirm 0.5 and GPR119 counter 3.6.
`CCOc1ccccc1N(C)S(=O)(=O)c1ccc2[nH]cc(C(=O)N(CC)CC)c(=O)c2c1` gave FBW7 act -0.1, TEAD-YAP block 6.4, MITF inh -9.3, GPR151 activ 5.9*, GPR151 confirm -0.1 and GPR119 counter 7.9.
`Cc1cc(=O)oc2cc(OC(C)C(=O)Nc3ccccc3)ccc12` (stereo not given) gave FBW7 act 0.5, TEAD-YAP block 7.4, MITF inh -9.3, GPR151 activ 5.3*, GPR151 confirm -0.3 and GPR119 counter -6.4.
Screening COc1ccc(N2C(=O)CC(NNC(=O)CSc3ccc(C)cc3)C2=O)cc1Cl (stereo not given) returned FBW7 act -0.1, TEAD-YAP block -3.5, MITF inh -2.7 and GPR151 activ -1.2.
Screening COc1ccccc1Nc1nc(-c2sc(C)nc2C)cs1 returned FBW7 act 0.5, TEAD-YAP block -49.5, MITF inh 18.4 and GPR151 activ 1.1.
For Cc1ccc(C)c2c1-c1ccccc1S(=O)(=O)N2C the results were FBW7 act 0.1, TEAD-YAP block 6.4, MITF inh -6.2 and GPR151 activ -0.1.
Screening CCn1c(=O)c2sccc2n2c(CCCC(=O)Nc3cccc(SC)c3)nnc12 returned FBW7 act 0.0, TEAD-YAP block -0.2, MITF inh 2.9 and GPR151 activ -2.3.
`O=C1c2ccccc2C(=O)N1CCCCN(C(=O)c1sc2ccccc2c1Cl)c1ccc(F)cc1F` gave FBW7 act 0.4, TEAD-YAP block 0.0, MITF inh -0.5 and GPR151 activ 1.1.
For CCN(CC)c1ccc(/C=N/N2C(=O)c3ccccc3C2=O)cc1 the results were FBW7 act 0.0, TEAD-YAP block 9.2, MITF inh -2.2 and GPR151 activ -0.3.
Screening CCN(Cc1ccncc1)Cn1nc(C2COc3ccccc3O2)oc1=S (stereo not given) returned FBW7 act -0.1, TEAD-YAP block 0.6, MITF inh -10.5 and GPR151 activ -3.3.
